# Test results: PubChem BioAssay
# Where “and” joins values, the source holds several entries; their conditions need not be identical. Equal entries are not always repeated. Calls of active or inactive are those of the source.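 The calls were made as follows, unless noted: active = compounds whose cell count with miR-34 switched on is under 0.7 times the count with it off; inactive = the rest.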
# How the values were obtained:
# [1] = liver-stage malaria parasite growth inhibition, primary screen, cell-based, HepG2, luciferase luminescence, HepG2 viability (AID 624349; in the data active = parasite load remaining mostly below about 12%, no sharp cut-off; inactive = mostly above about 10%;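 also: 100% = mean of DMSO negative control wells on the same plate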); conditions: P. berghei liver stage in HepG2, luciferase luminescence, concentration not given here; parasite load remaining: stronger effect = lower value; viability: measured here: HepG2 viability without parasites
# [2] = sensitizers of A549 cells to miR-34 induction, primary screen, imaging, A549 dox-inducible miR-34, nuclei and caspase counts (AID 1347080); conditions: A549 miR-34 inducible, Hoechst nuclei count, 48 h
# [3] = hESC survival regulators, cell-based (AID 493140; call rule not given here;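 also: cells exposed to compounds for four days before counting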); conditions: human embryonic stem cell survival screen; stronger effect = higher value
# [4] = inhibitors of Cryptococcus chitosan production, flow cytometry, Cibacron Brilliant Red staining (AID 1347148; call rule not given here;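 also: compound exposure lasted three days at 37 degrees C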); conditions: Cryptococcus neoformans chitosan, stronger effect = lower value; at 10 µM unless noted
# [5] = kinase inhibitors against Plasmodium liver-stage infection, cell-based, known kinase inhibitor set, luminescence, hepatoma host viability (AID 624392; call rule not given here;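 also: infected cells incubated roughly two days before readout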); conditions: Plasmodium liver stage in hepatoma cells, luciferase luminescence, concentration not given here; liver cell % of control: measured here: host liver cell viability; parasite % of control: stronger effect = lower value
# [6] = stronger effect = lower value, cell number ratio, induced over uninduced
# [7] = measured here: relative caspase fold change +Dox/-Dox
# [8] = measured here: total cells with miR-34 induction, stronger effect = lower value
# [9] = measured here: total cells without miR-34 induction
structure (smiles),measurement,setting,value
CO[C@H]1CC(O[C@@H]2/C(C)=C/C[C@@H]3C[C@@H](C[C@]4(CC[C@H](C)[C@@H](C5CCCCC5)O4)O3)OC(=O)[C@@H]3C=C(C)/C(=N/O)[C@H]4OC/C(=C\C=C\[C@@H]2C)[C@]43O)O[C@@H](C)C1O (stereo partly specified),parasite load remaining,[1],170% (inactive) and 47% (inactive)
same,viability,[1],86.8% and 106%
same,fold change,[2]; [6],0.877 (inactive)
same,fold change,[2]; [7],3.74
same,cell count,[2]; [8],9710
same,cell count,[2]; [9],11100
CC1(C)S[C@@H]2[C@H](NC(=O)[C@H](N)c3ccccc3)C(=O)N2[C@H]1C(=O)OC1OC(=O)c2ccccc21 (stereo partly specified),survival,[3],7.92 (inactive)
same,parasite load remaining,[1],114% (inactive)
same,viability,[1],77.4%
same,fold change,[2]; [6],0.95 (inactive)
same,fold change,[2]; [7],0.554
same,cell count,[2]; [8],8670
same,cell count,[2]; [9],9130
CCCCCCCC/C=C\CCCCCCCCOC[C@H](COP(=O)([O-])OCC[N+](C)(C)C)OC(C)=O,survival,[3],95.4 (inactive)
same,fold change,[2]; [6],0.905 (inactive)
same,fold change,[2]; [7],1.27
same,cell count,[2]; [8],6070
same,cell count,[2]; [9],6700
CCOC(=O)Oc1c(OC)cc(C(=O)O[C@@H]2C[C@@H]3CN4CCc5c([nH]c6cc(OC)ccc56)[C@H]4C[C@@H]3[C@H](C(=O)OC)[C@H]2OC)cc1OC,parasite load remaining,[1],-14.9% (active)
same,viability,[1],98.5%
same,fold change,[2]; [6],0.795 (inactive)
same,fold change,[2]; [7],2.41
same,cell count,[2]; [8],6440
same,cell count,[2]; [9],8100
CCCCC[C@H](O)/C=C/[C@@H]1[C@@H](C/C=C\CCCC(=O)O)[C@H]2CO[C@@H]1C2,survival,[3],104 (inactive)
same,fold change,[2]; [6],0.992 (inactive)
same,fold change,[2]; [7],1.22
same,cell count,[2]; [8],5990
same,cell count,[2]; [9],6040
CC(C)CC(=O)N[C@H](C(=O)NC(C(=O)NC(CC(C)C)[C@@H](O)CC(=O)N[C@@H](C)C(=O)N[C@@H](CC(C)C)[C@@H](O)CC(=O)O)C(C)C)C(C)C (stereo partly specified),parasite load remaining,[1],20.9% (inactive)
same,viability,[1],180%
same,fold change,[2]; [6],0.937 (inactive)
same,fold change,[2]; [7],3.28
same,cell count,[2]; [8],12400
same,cell count,[2]; [9],13300
C[C@@H]1C(=O)O[C@H]2CC34[C@H]5C[C@@H](C(C)(C)C)[C@]36[C@@H](OC(=O)[C@@H]6O)O[C@@]4(C(=O)O5)[C@]21O (stereo partly specified),parasite load remaining,[1],93.7% (inactive)
same,viability,[1],99.1%
same,fold change,[2]; [6],0.905 (inactive)
same,fold change,[2]; [7],1.08
same,cell count,[2]; [8],9000
same,cell count,[2]; [9],9940
CCOC(=O)[C@H](CCc1ccccc1)N[C@@H](C)C(=O)N1C(C(=O)O)C[C@@H]2CCC[C@@H]21 (stereo partly specified),survival,[3],13.5 (inactive)
same,parasite load remaining,[1],66.3% (inactive)
same,viability,[1],72.7%
same,fold change,[2]; [6],0.971 (inactive)
same,fold change,[2]; [7],0.659
same,cell count,[2]; [8],9850
same,cell count,[2]; [9],10100
CCC(NC(C)C)C(O)c1ccc(O)c2[nH]c(=O)ccc12 (stereo unspecified),parasite load remaining,[1],40.1% (inactive)
same,viability,[1],98.2%
same,fold change,[2]; [6],0.908 (inactive)
same,fold change,[2]; [7],1.47
same,cell count,[2]; [8],11700
same,cell count,[2]; [9],12900
CC1OC(O[C@H]2/C=C/C=C/C=C/C=C/C=C/C=C/C=C/[C@H](C)[C@@H](O)[C@@H](C)[C@H](C)OC(=O)CC(O)CC(O)CCC(O)C(O)CC(O)CC3(O)C[C@H](O)C(C(=O)O)C(C2)O3)C(O)[C@H](N)C1O (stereo partly specified),parasite load remaining,[1],85.7% (inactive) and 73.7% (inactive)
same,viability,[1],73.8% and 92.4%
same,fold change,[2]; [6],0.94 (inactive)
same,fold change,[2]; [7],0.836
same,cell count,[2]; [8],10800
same,cell count,[2]; [9],11500
CCCCCCCCCCCCCCCCOCC(CO)OC(C)=O (stereo unspecified),survival,[3],63.3 (inactive)
same,fold change,[2]; [6],0.942 (inactive)
same,fold change,[2]; [7],1.66
same,cell count,[2]; [8],5510
same,cell count,[2]; [9],5840
C[C@H]1c2cccc(O)c2C(O)=C2C(=O)C3(O)C(O)=C(C(N)=O)C(=O)[C@@H](N(C)C)[C@@H]3[C@@H](O)[C@@H]21 (stereo partly specified),survival,[3],3.25 (inactive)
same,parasite load remaining,[1],62.9% (inactive)
same,viability,[1],97.2%
same,fold change,[2]; [6],0.641 (active)
same,fold change,[2]; [7],1.76
same,cell count,[2]; [8],4060
same,cell count,[2]; [9],6330
CCCCC[C@@H](O)/C=C/[C@H]1[C@H](C/C=C\CCCC(=O)O)[C@@H]2CO[C@H]1C2,fold fluorescence,[4],4.13 (inactive)
CC[N+]1(C)[C@@H]2CC[C@H]1CC(OC(=O)[C@H]1CCC(C(=O)OC3C[C@H]4CC[C@@H](C3)[N+]4(C)CC)(c3ccccc3)c3ccccc31)C2 (stereo partly specified),parasite load remaining,[1],96.6% (inactive)
same,viability,[1],101%
same,fold change,[2]; [6],0.889 (inactive)
same,fold change,[2]; [7],1.08
same,cell count,[2]; [8],9010
same,cell count,[2]; [9],10100
CC[C@H](C)[C@H](N)C(=O)N[C@@H](CC(N)=O)C(=O)N[C@@H](CC(C)C)C(=O)N[C@@H](CCCCN)C(=O)N[C@@H](C)C(=O)N[C@@H](CC(C)C)C(=O)N[C@@H](C)C(=O)N[C@@H](C)C(=O)N[C@@H](CC(C)C)C(=O)N[C@@H](C)C(=O)N[C@@H](CCCCN)C(=O)N[C@@H](CCCCN)C(=O)N[C@H](C(=O)N[C@@H](CC(C)C)C(N)=O)[C@@H](C)CC,fold fluorescence,[4],3.8 [at 33.8 µM] (inactive)
CC(C)=CCC/C(C)=C/CC1=C(C)C(=O)c2ccccc2C1=O,parasite load remaining,[1],76.4% (inactive)
same,viability,[1],75.8%
same,fold change,[2]; [6],0.983 (inactive)
same,fold change,[2]; [7],0.847
same,cell count,[2]; [8],6780
same,cell count,[2]; [9],6900
CCCCCCCC/C=C\CCCCCCCC(=O)OC[C@H](O)COP(=O)(O)O,fold fluorescence,[4],3.84 (inactive)
C=CCNC1=C2C[C@H](C)C[C@@H](OC)[C@@H](O)[C@H](C)/C=C(\C)[C@@H](OC(N)=O)[C@H](OC)/C=C\C=C(/C)C(=O)NC(=CC1=O)C2=O,fold fluorescence,[4],7.27 [at 85.4 µM] (inactive)
CCC(=O)O[C@H]1CCC2C3CCc4cc(O)ccc4C3CC[C@@]21C (stereo partly specified),parasite load remaining,[1],105% (inactive) and 44.5% (inactive)
same,viability,[1],66.4% and 92.8%
same,fold change,[2]; [6],0.912 (inactive)
same,fold change,[2]; [7],2.49
same,cell count,[2]; [8],10500
same,cell count,[2]; [9],11500
O=C(O)C1(O)C[C@H](O)C(O)[C@@H](O)C1 (stereo partly specified),parasite load remaining,[1],88.4% (inactive)
same,viability,[1],72.5%
same,fold change,[2]; [6],0.922 (inactive)
same,fold change,[2]; [7],0.931
same,cell count,[2]; [8],8930
same,cell count,[2]; [9],9680
CCCCCCCCCCCCCCCC(=O)C1=C(O)[C@H](CO)OC1=O,fold fluorescence,[4],2.82 [at 135.7 µM] (active)
CC[C@H]1OC(=O)[C@H](C)[C@@H](OC2C[C@@](C)(OC)[C@@H](O)[C@H](C)O2)[C@H](C)[C@@H](O[C@@H]2O[C@H](C)C[C@H](N(C)C)[C@H]2O)[C@](C)(O)C[C@@H](C)/C(=N\OCOCCOC)[C@H](C)[C@@H](O)[C@]1(C)O (stereo partly specified),parasite load remaining,[1],75.3% (inactive)
same,viability,[1],93.9%
same,fold change,[2]; [6],0.893 (inactive)
same,fold change,[2]; [7],1
same,cell count,[2]; [8],9320
same,cell count,[2]; [9],10400
c1ccc(-c2[nH]ncc2-c2ccnc3ccccc23)nc1,parasite load remaining,[1],38% (inactive)
same,viability,[1],62.8%
same,liver cell % of control,[5],101%
same,parasite % of control,[5],63.9% (inactive)
same,fold change,[2]; [6],0.893 (inactive)
same,fold change,[2]; [7],0.903
same,cell count,[2]; [8],4970
same,cell count,[2]; [9],5570
C[C@@H](/C=C/c1cccc(Oc2ccc(F)cc2)c1)N(O)C(N)=O,fold fluorescence,[4],6.07 [at 158.1 µM] (inactive)
